Test results published in PMC5540273 (PLoS ONE, 2017).

Key:
Settings in all cases: concentration: 1 μM,replicates: in singlicate; n = 1
HASPIN = system: T1, HASPIN
T1 construct: gene GSG2

HCK = system: HCK
HIPK1 = system: HIPK1
HIPK2 = system: HIPK2
HIPK3 = system: HIPK3
HIPK4 = system: HIPK4
HPK1 = system: HPK1
HUNK = system: HUNK
ICK = system: ICK
IGF1R = system: IGF1R
IKK-alpha = system: T2, IKK-alpha
T2 construct: gene CHUK

IKK-beta = system: T3, IKK-beta
T3 construct: gene IKBKB

IKK-epsilon = system: T4, IKK-epsilon
T4 construct: gene IKBKE

INSRR = system: INSRR
INSR = system: INSR
IRAK1 = system: IRAK1
IRAK3 = system: IRAK3
IRAK4 = system: IRAK4
ITK = system: ITK
[1] = system: JAK1(JH1domain-catalytic)
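Also: KINOMEscan kinase panel screen.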

Structure (SMILES)	%Inh (HASPIN) [%]	%Inh (HCK) [%]	%Inh (HIPK1) [%]	%Inh (HIPK2) [%]	%Inh (HIPK3) [%]	%Inh (HIPK4) [%]	%Inh (HPK1) [%]	%Inh (HUNK) [%]	%Inh (ICK) [%]	%Inh (IGF1R) [%]	%Inh (IKK-alpha) [%]	%Inh (IKK-beta) [%]	%Inh (IKK-epsilon) [%]	%Inh (INSRR) [%]	%Inh (INSR) [%]	%Inh (IRAK1) [%]	%Inh (IRAK3) [%]	%Inh (IRAK4) [%]	%Inh (ITK) [%]	%Inh [1] [%]
CS(=O)(=O)c1cccc(CNc2nc(Nc3ccc4c(c3)[C@@H]3C[C@@H]4CNC3=O)ncc2C(F)(F)F)c1	0	0	60	34	7	33	86	0	0	89	5	0	87	74	94.5	39	0	0	49	93
O=C(NCC1CC1)c1ccc(-c2cc(C(=O)NC3CC3)ccc2F)cc1 [GW810445]	2	10	0	0	0	12	0	56	0	0	0	0	0	0	0	0	1	0	0	0
CCn1c(-c2nonc2N)nc2cncc(Br)c21 [SB-738004]	99.4	3	47	74	74	0	42	27	7	0	12	0	26	0	0	63	0	0	0	18
Cn1ccc2ncnc(Oc3ccc(NC(=O)Nc4cccc(C(F)(F)F)c4)c(Cl)c3)c21	0	47	26	15	0	17	39	2	0	0	53	19	6	0	16	0	0	0	1	0
COc1cccc(CNC(=O)NC2CCN(c3ccnc(Nc4cc(OC)c(OC)c(OC)c4)n3)C2)c1 (stereo not shown) [GSK1379765]	11	12	0	34	36	0	38	0	13	0	21	24	36	96.4	0	73	86	27	20	13
COc1cc2c(Nc3ccc(NC(=O)c4ccccc4)cc3)ncnc2cc1OCCCN1CCOCC1 [GSK301329]	0	0	15	0	3	79	15	0	2	15	0	4	0	0	0	5	26	11	26	0
COc1ccc(Nc2nccc(N3CCC(NC(=O)c4cccc(C#N)c4)C3)n2)cc1 (stereo not shown) [GSK1379730]	6	5	0	0	0	2	42	0	0	0	0	6	0	0	0	10	0	3	14	6
N#Cc1cccc(C(=O)NC2CCN(c3ccnc(Nc4ccc(F)cc4)n3)C2)c1 (stereo not shown) [GSK1379708]	0	0	0	3	0	0	40	7	0	0	16	16	0	0	4	17	27	2	2	17
COc1cc(Nc2nccc(N3CCC(NC(=O)c4cccc(C#N)c4)C3)n2)cc(OC)c1OC (stereo not shown) [GSK1379751]	8	0	0	0	3	0	45	0	0	0	19	0	5	0	0	58	70	15	0	0
Cc1ccn2nc(-c3ccc(F)cc3)c(-c3ccncc3)c2c1.Cl [GW457859]	32	10	0	0	0	0	12	52	0	0	0	0	16	0	0	13	0	0	0	16
O=C(Nc1ccccc1)c1cccc(Oc2ccc3nccn3n2)c1	15	15	0	0	0	32	0	0	63	0	0	0	91.5	86	0	25	3	21	0	0
COc1cc2nccc(Nc3ccc(Oc4ccccc4)cc3)c2cc1OC.Cl [GI261656]	29	97.6	0	0	11	0	2	9	0	0	0	0	35	0	0	0	0	0	0	8
Cc1n[nH]c2cc(Nc3ccnc(Nc4cccc(CN5CCOCC5)c4)n3)ccc12 [GW682569]	20	25	0	0	26	3	24	0	0	0	0	25	38	0	7	79	89	87	1	48
CCCC(=O)Nc1n[nH]c2ncccc12 [SB-601436]	29	0	20	0	0	0	6	28	7	0	0	0	0	0	0	0	0	0	0	5
COc1cc2ncn(-c3cc(OCC4CCCCC4)c(C(N)=O)s3)c2cc1OC [GSK204559]	0	0	9	0	0	68	39	0	0	5	0	2	0	0	14	0	12	9	13	0
Cn1ccc2ncnc(Oc3ccc(NC(=O)Nc4cccc(C(F)(F)F)c4)c(F)c3)c21	1	31	44	0	0	94.3	48	0	0	4	44	0	0	6	2	0	0	0	3	11
COC(=O)c1cccc(NC(=O)NC2CCN(c3ccnc(Nc4cc(OC)c(OC)c(OC)c4)n3)C2)c1 (stereo not shown) [GSK1379767]	15	5	0	0	6	0	72	0	0	3	0	0	40	0	11	62	79	11	11	9
Cl.c1ccc(Oc2ccc(Nc3ccnc4cc(-c5ccc(CN6CCNCC6)o5)ccc34)cc2)nc1 [GW567142]	0	84	0	0	7	10	0	1	0	0	0	0	42	0	20	0	0	5	2	21
CS(=O)c1ccc(-c2coc3ccc(-c4n[nH]c(=O)o4)cc23)cc1 (stereo not shown)	50	0	99.6	100	99.6	93.6	1	11	29	13	8	0	0	1	17	55	0	28	0	1
C[C@@H](Oc1cc(-n2cnc3ccc(-c4ccncc4)cc32)sc1C(N)=O)c1ccccc1Cl [GSK483724]	87	0	33	19	59	69	64	0	45	19	7	13	24	0	0	49	81	17	22	0
